# This is a sample that favours compounds with a hit; in the whole collection about 21% have one here.
# Pf growth 48h = Primary qHTS for delayed death inhibitors of the malarial parasite plastid, 48 hour incubation. P. falciparum luciferase growth in erythrocytes, 48 h. Potency, µM (highest dose often 28.7 µM), inactives show at the top dose activity change, negative = inhibition, actives largely listed as inhibitors. 310,000 tested, 5.9% active. AID 504832, 2011; further: potency means the concentration at half of the fitted maximal effect; on the % scale 0 is the no-effect control and ±100 the full control effect
#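 Luciferase-expressing P. falciparum in infected erythrocytes (2% hematocrit, 0.1% parasitemia final) in RPMI 1640/0.5% Albumax were exposed to compound for 48 hours at 37 C, 5% CO2; growth read as luminescence.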
# NS1 function inh = qHTS Assay for Inhibitors of Influenza NS1 Protein Function; 270,000 tested, 0.4% active; Potency, µM (top dose mostly 46.1 µM), for inactives: top-dose activity, positive = more growth; calls by dose curve; further: potency means the concentration at half of the fitted maximal effect; actives are rising curves; nearly all actives have a fitted effect of over 50% in size
#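 Read-out: OD600 growth recovery of NS1-expressing budding yeast. Cells grown overnight at 30C in -URA glucose medium, washed, resuspended and diluted 1:100 in 2% galactose assay medium, pH 6.0. Same strain lacking NS1 served as positive control.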
# FBPA Giardia inh = qHTS Assay for Inhibitors of Fructose-1,6-bisphosphate Aldolase from Giardia Lamblia. A8B2U2. purified Giardia FBPA. Potency, µM (titrated, usually from 59.6 µM), without a hit: at the top dose activity, negative = inhibition, hits mostly inhibitors. 290,000 tested, 0.71% active. AID 2451, 2010; further: potency means the concentration at half of the fitted maximal effect; on the % scale 0 is the no-effect control and ±100 the full control effect; nearly all actives have a fitted effect of over 55% in size
# Target sequence (A8B2U2 whole entry, looked up): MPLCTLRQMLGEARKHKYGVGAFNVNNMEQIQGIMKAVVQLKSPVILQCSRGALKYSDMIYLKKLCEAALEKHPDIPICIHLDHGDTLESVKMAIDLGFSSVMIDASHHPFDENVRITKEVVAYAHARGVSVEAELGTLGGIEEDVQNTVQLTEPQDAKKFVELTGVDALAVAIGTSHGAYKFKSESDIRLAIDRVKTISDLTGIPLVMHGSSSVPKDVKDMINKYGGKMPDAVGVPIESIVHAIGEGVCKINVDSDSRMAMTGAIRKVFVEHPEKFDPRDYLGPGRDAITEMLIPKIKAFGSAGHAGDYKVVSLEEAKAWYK
#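 Giardia FBPA (40 nM reagent) was preincubated 10 min at RT with compound (up to 57.5 uM final), then substrate plus GAPDH/TPI/NAD/arsenate coupling system with diaphorase/resazurin was added; resorufin fluorescence (525/598 nm) was read after 20 min.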
# CHX counter = Cycloheximide Counterscreen for Small Molecule Inhibitors of Shiga Toxin; cell reporter, cycloheximide protein synthesis inhibition counterscreen; max response, %; 300,000 tested, 12% active; in the data active means max response mostly above about 13%, no sharp cut-off; inactive means mostly below about 14%; further: read at 38.3 µM for the half of the compounds with a filed dose; 0% is about no effect
# Pf growth 96h = Primary qHTS for delayed death inhibitors of the malarial parasite plastid, 96 hour incubation; Potency, µM (series often up to 28.7 µM), for inactives: at the top dose activity change, negative = inhibition, hits mostly inhibitors; P. falciparum luciferase reporter growth, 96 h; 320,000 tested, 6.9% active; further: potency means the concentration at half of the fitted maximal effect; on the % scale 0 is the no-effect control and ±100 the full control effect
#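 Delayed-death screen, second-generation endpoint: infected erythrocytes, 2% hematocrit, 0.05% parasitemia final; 96 hours at 37 C, 5% CO2; luciferase detection reagent; luminescence decrease equals reduced growth.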
# Shiga toxin inh = A qHTS for Small Molecule Inhibitors of Shiga Toxin. Vero cells, Shiga toxin protein synthesis inhibition reporter. 290,000 tested, 9.2% active. inhibition, % at 38.7 µM; in the data active means inhibition mostly above about 28%, no sharp cut-off; inactive means mostly below about 43%; further: 0% is about no effect
# * marks the source's active call; other numbers are inactive results; ? = inconclusive; / = not tested or not shown; [ ] = another dose, or the depositor's remark. Unless noted, the call rests on the fitted dose curve; in most records, active means well fitted curve in the direction sought with a large enough effect; inconclusive means small, poorly fitted or top-dose-only effect, or another doubt; inactive means no such curve, though single readings can be large; an effect the other way counts as inactive or inconclusive.
SMILES,Pf growth 48h,NS1 function inh,FBPA Giardia inh,CHX counter,Pf growth 96h,Shiga toxin inh
O=C(c1cc(-c2cccs2)nn1-c1ccccc1)N1CCN(S(=O)(=O)c2ccccc2)CC1,10µM*,/,/,/,4.1µM*,/
COC(=O)c1sc2ccccc2c1C(=O)OC,-1%,-1%,8%,6,/,-7
O=C(CCC(=O)c1ccc(Cl)s1)Nc1ncccc1O,22%,/,/,/,46%,/
CCN1CCN(CC(=O)c2c(C)n(Cc3ccccc3)c3ccc(OC)cc23)CC1,?,14%,-3%,-3,/,-10
COc1cc(C2c3cc4c(cc3C(O)C3COC(=O)C23)OCO4)cc(OC)c1O (configuration not stated),/,/,5%,/,/,/
Cc1cc(C)[n+]2[nH]c(N)c(N=Nc3ccccc3)c2n1,16%,-32%,?,17*,-24%,58*
CC(C)C(C)NC(=O)COC(=O)C1CCN(S(=O)(=O)c2ccc3c(c2)OCCO3)CC1 (configuration not stated),1%,/,/,/,9%,/
COC(=O)C1CCN(c2nc3ccccc3nc2C(C#N)C(=O)OCC(C)C)CC1 (configuration not stated),?,9%,-9%,-3,?,16
CCCCCCCN1CCC(=O)N([C@H](CO)c2ccccc2)CC1,1%,-9%,-8%,-4,34%,-4
C#C[C@]1(O)CC[C@H]2[C@H]3CCC4=Cc5oncc5C[C@]4(C)[C@@H]3CC[C@]21C,/,/,0%,/,/,/
COC(=O)c1ccccc1SCC(=O)Nc1ccc(N2CCOCC2)cc1,43%,12%,/,37*,91%,55*
CC(/C=C/c1ccccc1F)=N\NC(=O)c1cccc(F)c1,2%,/,-12%,46*,-23%,65*
CN(C)CCCN(C(=O)c1ccc2c(c1)OCCO2)c1nc2cc3c(cc2s1)OCO3,-12%,-9%,/,2,?,19
O=C(Nc1nc2ccccc2n1Cc1ccccc1)c1ccco1,13µM*,?,-11%,26*,/,27
COc1ccc(C(C(=O)NC2CCCC2)N(Cc2cccnc2)C(=O)c2snc(C(N)=O)c2N)cc1 (configuration not stated),12µM*,5%,0%,-5,13µM*,-3
COc1cccc2cc(C(=O)NCc3ccco3)c(=Nc3ccc(C(=O)O)cc3)oc12,/,-6%,7%,76*,?,196*
CCCCCCCCCCOCCC(=O)O,/,/,2%,/,/,/
COCCn1nnnc1C(c1ccc(OC)cc1OC)N1CCN(c2ccccc2)CC1 (configuration not stated),0%,-9%,?,-1,?,-15
COC(=O)c1ccccc1-n1c(C)nc(=O)c(-c2ccccc2)c1C,22%,3%,6%,-3,20%,-10
CCN1CCN(c2cc(C)c3cc(NC(=O)c4cncc(Br)c4)ccc3n2)CC1,0.1µM*,-9%,-5%,-7,1.9µM*,-22
COc1ccc(F)cc1S(=O)(=O)n1nc(C)cc1C,-4%,8%,-4%,-4,-29%,8
N/C(=N\OC(=O)c1cccs1)c1ccc(Cl)cc1,142%,-79%,1%,55*,72%,135*
CC(C)(C)C(=O)Oc1cccc(Nc2ncnc3ccccc23)c1,0%,-53%,6%,9.6*,?,10
Cc1cc(NC(=O)CSc2nncn2N)no1,-8%,/,6%,-6,3%,-8
COCC(C)n1c(C)cc(C(=O)COc2ccc(N(C)S(=O)(=O)c3ccc(NC(C)=O)cc3)cc2)c1C (configuration not stated),4.7µM*,/,/,/,1.3µM*,/
SMILES,Pf growth 48h,NS1 function inh,FBPA Giardia inh,CHX counter,Pf growth 96h,Shiga toxin inh
CC(Oc1ccc(F)cc1)C(=O)Nc1cc(S(=O)(=O)N2CCOCC2)ccc1N1CCCCC1 (configuration not stated),4.7µM*,/,/,/,3.3µM*,/
COc1cccc(C(=O)/C=C/Nc2ccc(S(=O)(=O)Nc3ncccn3)cc2)c1,30%,3%,7%,43*,?,103*
Cc1cccc(/C(N)=N/OC(=O)COc2ccc(Cl)c(C)c2)c1,0%,18%,2%,0,80%,0
Cc1ccc(-c2csc3nc(-c4ccncc4)[nH]c(=O)c23)cc1,-5%,2%,2%,-8,4%,-9
Cc1ccc2nc3n(c(=O)c2c1)CCCCC3,44%,6%,-9%,31*,69%,53*
COC(=O)c1cc2sccc2n1CC(=O)Nc1ccc(OC)c(OC)c1OC,2.1µM*,?,3%,-1,20%,-5
C=C[C@@H]1CN2CC[C@H]1C[C@H]2[C@H](O)c1ccnc2ccccc12,0.13µM*,/,/,/,0.054µM*,/
Fc1ccc(N2CCN(C(c3cccs3)c3nnnn3CCc3ccccc3)CC2)cc1 (configuration not stated),13µM*,-42%,-3%,-2,18%,9
O=C(c1ccco1)N1CCN(c2ncnc3c2[nH]c2ccccc23)CC1,?,-7%,-9%,-1,5%,5
O=S(=O)(O)n1ccnc1 (tested in a mixture with another compound),/,-1%,/,/,/,/
Cc1cccnc1CN1CCN(C(=O)CCc2nnc(CCc3ccccc3)o2)CC1,15%,-3%,-1%,25*,?,74*
Cc1ccc(S(=O)(=O)N(CC(=O)Nc2cccnc2)c2ccccc2C)cc1,-45%,-14%,-5%,-3,7%,-14
CC(=O)N(c1nnc(-c2ccc(C)cc2)s1)C1CCCC1,41%,22%,6%,28*,?,26*
COC(=O)c1sc2ccccc2c1N,94%,-49%,-22%,32*,?,60*
CCOC(=O)C1=NN(C(=O)COc2ccccc2)C(O)(c2ccc(Br)cc2)C1 (configuration not stated),20%,-1%,-1%,5,2.9µM*,-14
COc1cccc(NC(=S)N(CCc2c(C)[nH]c3ccc(C)cc23)Cc2cccs2)c1,?,?,1%,4,?,11
NC(=O)C1CCN(C(=O)c2ccc(OCC(=O)Nc3cccc(C(F)(F)F)c3)cc2)CC1,-2%,/,/,/,16%,/

# From PubChem
